Values joined by “and” are separate entries in the source; they are usually repeats but may differ in a detail not shown here. Equal values may be shown once. Among all 5,500 compounds or so, about 2,000 (36%) were called active. Roughly 18% stayed inconclusive and do not appear here. The list shows a part of the results. Values without a mark were called inactive. Rule as the data show it: active = normalized growth mostly below about 0.91 (no sharp cut-off); inconclusive = no clear call, values can overlap the other calls; inactive = mostly above about 0.92.
Assay: chemical genetic growth profiling, strain panel (AID 1159580);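 also: tested at 20 µM; growth read once vehicle control cultures reached saturation at 30 °C; 1 = growth at the plate median or of vehicle wells; lower values mean less growth of the strain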
Conditions: S. cerevisiae deletion strains, growth OD

COc1ccc(-c2oc3c(CC=C(C)C)c(O[C@@H]4O[C@H](CO)[C@@H](O)[C@H](O)[C@H]4O)cc(O)c3c(=O)c2O[C@@H]2O[C@@H](C)[C@H](O)[C@@H](O)[C@H]2O)cc1
normalized growth (locus YAL013W, strain DEP1, hits give low values): 1.04 | normalized growth (locus YAL021C, strain ccr4, hits give low values): 1.05 | normalized growth (locus YAL026C, strain drs2, hits give low values): 1.05 | normalized growth (locus YAL030W, strain snc1, hits give low values): 1.04 | normalized growth (locus YBL061C, strain skt5, hits give low values): 1.03 | normalized growth (locus YBR009C, strain hhf1, hits give low values): 1.03 | normalized growth (locus YBR021W, strain FUR4, hits give low values): 1.19 [resistant] (active) | normalized growth (locus YBR023C, strain chs3, hits give low values): 1.02 | normalized growth (locus YBR171W, strain sec66, hits give low values): 1.06 | normalized growth (locus YBR229C, strain ROT2, hits give low values): 1 | normalized growth (locus YBR231C, strain swc5, hits give low values): 1.03 | normalized growth (locus YBR279W, strain paf1, hits give low values): 1.03 | normalized growth (locus YCL011C, strain gbp2, hits give low values): 1.03 | normalized growth (locus YCL016C, strain dcc1, hits give low values): 1 | normalized growth (locus YCL029C, strain bik1, hits give low values): 0.976 | normalized growth (locus YCL061C, strain MRC1, hits give low values): 1.04 | normalized growth (locus YCL069W, strain vba3, hits give low values): 1.02 | normalized growth (locus YCR088W, strain abp1, hits give low values): 1.04 | normalized growth (locus YDL005C, strain med2, hits give low values): 1.03 | normalized growth (locus YDL035C, strain GPR1, hits give low values): 1 | normalized growth (locus YDL040C, strain nat1, hits give low values): 1.02 | normalized growth (locus YDL074C, strain BRE1, hits give low values): 0.988 | normalized growth (locus YDL101C, strain DUN1, hits give low values): 0.989 | normalized growth (locus YDL185W, strain tfp1, hits give low values): 0.955 | normalized growth (locus YDL192W, strain arf1, hits give low values): 0.987 | normalized growth (locus YDR001C, strain nth1, hits give low values): 1.04 | normalized growth (locus YDR069C, strain doa4, hits give low values): 1.06 | normalized growth (locus YDR101C, strain arx1, hits give low values): 0.975 | normalized growth (locus YDR137W, strain rgp1, hits give low values): 1.07 | normalized growth (locus YDR150W, strain NUM1, hits give low values): 1.01 | normalized growth (locus YDR159W, strain sac3, hits give low values): 1.07 | normalized growth (locus YDR162C, strain NBP2, hits give low values): 0.989 | normalized growth (locus YDR195W, strain ref2): 1.05 | normalized growth (locus YDR297W, strain sur2, hits give low values): 1.03 | normalized growth (locus YDR318W, strain mcm21, hits give low values): 0.986 | normalized growth (locus YDR334W, strain swr1, hits give low values): 1.04 | normalized growth (locus YDR335W, strain msn5, hits give low values): 1.02 | normalized growth (locus YDR388W, hits give low values): 0.99 | normalized growth (locus YDR392W, strain spt3, hits give low values): 1 | normalized growth (locus YDR502C, strain sam2, hits give low values): 0.989 | normalized growth (locus YEL003W, strain gim4, hits give low values): 1.03 | normalized growth (locus YEL037C, strain rad23, hits give low values): 1.03 | normalized growth (locus YEL061C, strain CIN8 (second series), hits give low values): 1.04 | normalized growth (locus YEL061C, strain CIN8, hits give low values): 0.993 | normalized growth (locus YER015W, strain faa2, hits give low values): 1.02 | normalized growth (locus YER016W, strain bim1, hits give low values): 1.03 | normalized growth (locus YER110C, hits give low values): 0.966 | normalized growth (locus YER111C, strain swi4, hits give low values): 1.05 | normalized growth (locus YER155C, strain BEM2 (second series), hits give low values): 1.05 | normalized growth (locus YER155C, strain BEM2, hits give low values): 1 | normalized growth (locus YER167W, strain BCK2, hits give low values): 1.01 | normalized growth (locus YFR010W, strain ubp6, hits give low values): 1.05 | normalized growth (locus YGL078C, strain dbp3, hits give low values): 0.983 | normalized growth (locus YGL086W, strain mad1, hits give low values): 0.975 | normalized growth (locus YGL167C, strain pmr1, hits give low values): 1.02 | normalized growth (locus YGL173C, strain kem1, hits give low values): 1.05 | normalized growth (locus YGL227W, strain vid30, hits give low values): 1.04 | normalized growth (locus YGL240W, strain doc1, hits give low values): 1.04 | normalized growth (locus YGL248W, strain PDE1, hits give low values): 1.01 | normalized growth (locus YGL253W, strain hxk2, hits give low values): 0.946 | normalized growth (locus YGR078C, strain PAC10, hits give low values): 1 | normalized growth (locus YGR135W, strain pre9, hits give low values): 1 | normalized growth (locus YGR252W, strain gcn5, hits give low values): 1.06 | normalized growth (locus YHR013C, strain ard1, hits give low values): 1.03 | normalized growth (locus YHR027C, strain rpn1, hits give low values): 1.03 | normalized growth (locus YHR030C, strain SLT2, hits give low values): 0.99 and 1.02 | normalized growth (locus YHR079C, strain IRE1 (second series), hits give low values): 0.965 | normalized growth (locus YHR079C, strain IRE1, hits give low values): 1.03 | normalized growth (locus YHR094C, strain hxt1, hits give low values): 0.988 | normalized growth (locus YHR129C, strain ARP1, hits give low values): 0.996 | normalized growth (locus YHR142W, strain chs7, hits give low values): 1.01 | normalized growth (locus YHR200W, strain rpn10, hits give low values): 0.997 | normalized growth (locus YIL066C, strain RNR3, hits give low values): 1.02 | normalized growth (locus YIL073C, strain SPO22, hits give low values): 0.924 | normalized growth (locus YIL125W, strain kgd1, hits give low values): 0.985 | normalized growth (locus YIR030C, strain dcg1, hits give low values): 0.983 | normalized growth (locus YJL092W, strain hpr5, hits give low values): 1.04 | normalized growth (locus YJL095W, strain BCK1 (second series), hits give low values): 1.03 | normalized growth (locus YJL095W, strain BCK1, hits give low values): 0.975 and 1.02 | normalized growth (locus YJL115W, strain asf1, hits give low values): 1.05 | normalized growth (locus YJL129C, strain trk1, hits give low values): 1.02 | normalized growth (locus YJL134W, strain LCB3, hits give low values): 1.01 | normalized growth (locus YJL154C, strain vps35, hits give low values): 1.04 | normalized growth (locus YJL164C, strain tpk1, hits give low values): 1.01 | normalized growth (locus YJL166W, strain qcr8, hits give low values): 1.04 | normalized growth (locus YJL168C, strain set2, hits give low values): 0.985 | normalized growth (locus YJL187C, strain SWE1 (second series), hits give low values): 0.987 | normalized growth (locus YJL187C, strain SWE1, hits give low values): 1.02 | normalized growth (locus YJR043C, strain POL32, hits give low values): 1.04

Source: PubChem BioAssay AID1159580 (chemical genetic matrix, 2015)
